ALDH1A1 block – inhibitors of human aldehyde dehydrogenase 1A1; 220,000 compounds, 7.3% hits; AID 1030; Purified ALDH1A1, NADH fluorescence, propionaldehyde substrate; Potency, µM (titrated, usually from 75.3 µM), inactives show top-dose activity, negative = inhibition, most hits filed as inhibitors; P00352; active means well fitted inhibition curve with a large enough effect, not every such curve was filed as active; inconclusive means small, poorly fitted or top-dose-only effect, or another doubt; inactive means no such curve, though single readings can be large or run the other way;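 further: potency means the concentration at half of the fitted maximal effect; plate controls were no enzyme wells and a reference inhibitor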
HPGD block – HPGD (human) dehydrogenase inhibition | Potency, µM, without a hit: top-dose activity change, negative = inhibition, hits mostly inhibitors | purified HPGD, NADH fluorescence kinetic, PGE2 substrate | 150,000 compounds, 4.3% hits | P15428; active means well fitted inhibition curve with a large enough effect, not every such curve was filed as active; inconclusive means small, poorly fitted or top-dose-only effect, or another doubt; inactive means no such curve, though single readings can be large or run the other way; further: potency means the concentration at half of the fitted maximal effect
Target sequence (P15428 whole entry, looked up): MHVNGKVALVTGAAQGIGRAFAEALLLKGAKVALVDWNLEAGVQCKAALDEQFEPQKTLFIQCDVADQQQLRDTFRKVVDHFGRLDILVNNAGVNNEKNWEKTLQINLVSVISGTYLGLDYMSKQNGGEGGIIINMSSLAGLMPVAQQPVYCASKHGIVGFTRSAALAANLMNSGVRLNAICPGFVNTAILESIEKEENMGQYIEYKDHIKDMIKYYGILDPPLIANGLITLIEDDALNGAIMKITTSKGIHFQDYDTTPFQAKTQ
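20 nM HPGD preincubated 15 min at room temperature with compound in 50 mM Tris-HCl pH 8, 0.01% Tween 20. Started with 1 mM NAD+ and 30 uM prostaglandin E2; NADH fluorescence (360/450 nm) read 5 times over 30-s intervals, last minus first.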
GLA inh pH 4.5 – alpha-galactosidase A (human) inhibition, pH 4.5; purified enzyme, 4-MU-alpha-Gal fluorescence, pH 4.5; AID 1467; activity change, negative = inhibition, % at 105 µM; 230,000 tested, under 10 active; P06280;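 further: 0% = full activity with enzyme and -100% = basal without enzyme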
Target sequence (P06280 whole entry, looked up): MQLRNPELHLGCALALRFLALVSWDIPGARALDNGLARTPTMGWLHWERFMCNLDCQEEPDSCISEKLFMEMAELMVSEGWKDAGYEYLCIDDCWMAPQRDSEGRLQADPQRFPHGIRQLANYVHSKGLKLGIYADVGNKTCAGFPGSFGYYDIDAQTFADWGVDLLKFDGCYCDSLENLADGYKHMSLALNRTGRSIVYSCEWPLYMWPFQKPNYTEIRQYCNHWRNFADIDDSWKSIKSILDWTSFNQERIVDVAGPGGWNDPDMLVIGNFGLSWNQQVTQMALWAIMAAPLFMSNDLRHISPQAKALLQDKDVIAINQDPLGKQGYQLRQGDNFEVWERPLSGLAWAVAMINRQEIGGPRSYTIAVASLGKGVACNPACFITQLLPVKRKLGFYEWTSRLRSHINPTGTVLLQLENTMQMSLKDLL
PNC inhibitor – perinucleolar compartment assembly inhibition | PC3M PTB-GFP, PNC prevalence imaging, 16 h; hits give low values | activity change (PNC), negative = inhibition, % at 10 µM | 140,000 compounds, 3.1% hits | AID 2417;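 active means readout at or below -70, meaning at least 70% loss of cells showing the perinucleolar compartment, a nuclear body marking cancer cells; inconclusive means readout between -30 and a set limit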;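 further: plate controls were DMSO wells for no effect and camptothecin positive control wells for full effect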
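Read-out is percentage of cells bearing a perinucleolar compartment, from automated 20x imaging of fixed, Hoechst-stained PC3M PTB-GFP cells. Cells were seeded 4 h, then exposed 16 h to compound (23 nl of library stock) in duplicate plates.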
GLA spleen mod – alpha-galactosidase A (human) modulation; P06280; AID 2107; 240,000 compounds, 0.008% hits; Potency, µM (highest dose often 80 µM), for the others: at the highest dose activity change, negative = inhibition, actives largely listed as inhibitors; human spleen homogenate, 4MU-alpha-Gal fluorescence, 40 min;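 further: potency means the concentration at half of the fitted maximal effect; 0% = enzyme with vehicle and -100% = no enzyme basal signal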
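Human spleen homogenate (1 ug) was the enzyme source, with 4-methylumbelliferyl-alpha-D-galactopyranoside (1 mM final) in pH 5.0 citrate buffer with 0.01% Tween-20. Compounds were titrated; after 40 min at 37C, NaOH/glycine stop, 4-MU fluorescence read; AC50 from Hill fits.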
12-hLO inh – inhibitors of human 12-lipoxygenase (ALOX12); 150,000 compounds, 0.12% hits; purified 12-hLO, xylenol orange hydroperoxide absorbance; Potency, µM (highest dose often 57.1 µM), inactives show at the highest dose activity change, negative = inhibition, hits mostly inhibitors; AID 1452; P18054; further: potency means the concentration at half of the fitted maximal effect; nearly all actives have a fitted effect of over 55% in size
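Purified human 12hLO (150 nM), preincubated 15 min with compound, then 40 uM arachidonic acid for 30 min, room temperature, Hepes pH 7.0 with 0.01% Triton X-100. Hydroperoxide detected by ferrous iron/xylenol orange; 573/405 nm absorbance ratio gives reaction progress.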
The depositor's hits bear a star; ? = inconclusive; . = no result shown; [ ] = another dose, or the depositor's remark. Compounds with a hit are over-represented: about 10% of the library has one in this group of screens. Unless noted, the call rests on the fitted dose curve; in most records, active means well fitted curve in the direction sought with a large enough effect; inconclusive means small, poorly fitted or top-dose-only effect, or another doubt; inactive means no such curve, though single readings can be large; an effect the other way counts as inactive or inconclusive. Unless noted, on the % scale 0 is the no-effect control and ±100 the full control effect.

SMILES	ALDH1A1 block	HPGD block	GLA inh pH 4.5	PNC inhibitor	GLA spleen mod	12-hLO inh
CC(CCc1ccccc1)NC(=O)CN1CCN(c2ccccc2)CC1 (centres undefined)	32µM*	.	8	.	-7%	.
Cc1ccc(C(=O)CSc2nnc(-c3ccccc3)n2-c2ccccc2)o1	-2%	-14%	1	43	1%	-1%
Cc1ccc(OCCN2C(=O)c3ccccc3C2=O)c(C)c1	5%	22µM*	-5	22	6%	-3%
O=C(NNC(=O)c1oc2ccccc2c1-n1cccc1)c1ccco1	?	.	0	.	-2%	.
Cc1ccc(SCCC(=O)NCC2CCCO2)cc1 (centres undefined)	-13%	16µM*	6	-115*	3%	-1%
COCCCn1c(=S)[nH]c2sc3c(c2c1=O)CCCS3	25µM*	.	-1	.	0%	.
O=C(O)/C=C(/C(=O)O)[C@]12CCN3CC4=CCO[C@@H]5CC(=O)N[C@@H]1[C@H]5[C@H]4C[C@H]32	.	.	.	.	.	-1%[11.4 µM]
CS(=O)(=O)NC(=O)CCC/C=C\C[C@H]1C(=O)C[C@@H](O)[C@@H]1/C=C/[C@@H](O)COc1ccccc1	.	.	.	.	7%	.
NS(=O)(=O)c1ccc(CNC(=O)/C=C/c2ccc(Cl)c(Cl)c2)cc1	20%	-20%	-5	?	-2%	-4%
CCOC(=O)[C@]1(C(NC(=O)OC)c2cccc(F)c2)CCCC1=O (some centres undefined)	15%[13.5 µM]	.	.	.	6%[17.5 µM]	.
CCC(Nc1ncnc2ccc(-c3c(C)noc3C)cc12)c1ccccc1 (centres undefined)	.	.	.	.	16%	.
Cc1c(Cc2ccc3c(c2)OCO3)sc(NC(=O)c2cccc3ccccc23)c1C(N)=O	14µM*	14µM*	-1	36	6%	-3%
CC(=O)c1c(C)[nH]c(C(=O)N(C)C(c2ccccc2)c2ccccc2)c1C	18µM*	.	-6	.	1%	.
CCOC(=O)CN1C(=O)C(O)(C2CCc3ccccc3C2=O)c2ccccc21 (centres undefined)	3.2µM*	2%	4	3	-7%	-3%
Cc1ccc(C(C)C)n1C(=O)OC(C)(C)C	9%[13.5 µM]	.	.	.	2%[17.5 µM]	.
COc1ccc(-n2c(N3CCN(C)CC3)nc3sc4c(c3c2=O)CCCCC4)cc1	2.8µM*	?	1	-16	-5%	-5%
COc1ccc(OC)c(NC(=O)c2ccc3c(=O)n(CCc4ccccc4)c(=S)[nH]c3c2)c1	-1%	-20%	6	27	8%	-3%
CC(C)(C)c1cnnn1-c1ccc(-c2csc(N)n2)cc1	18µM*	-28%	-10	33	2%	0%
O=C(N=NC(=O)c1ccc2c(O)n(C3CCCCC3)c(O)c2c1)c1cccnc1	2.2µM*	-17%	11	56	-6%	1%
O=C(CCn1nnc2ccccc21)Nc1nnc(COc2ccccc2F)s1	9%	-18%	4	-28	-12%	3%
O=[N+]([O-])c1cc2c(cc1/C=N/n1c(-c3ccccn3)n[nH]c1=S)OCO2	28µM*	?	-6	?	7%	-3%
O=C1c2ccccc2C(=O)N1CCC(c1ccc(F)cc1)c1ccco1 (centres undefined)	10µM*	-9%	?	25	-8%	-14%
COc1ccc(Cl)cc1NC(=O)COC(=O)/C=C/c1c(C)nn(C2CCS(=O)(=O)C2)c1Cl (centres undefined)	25µM*	.	-6	1	-16%	-4%
COc1ccc(C(=O)c2ccc(N(C)C)cc2)c2ccccc12	-9%	-5%	-6	-97*	-1%	-1%
Cc1ccc(NC(=S)NCc2ccccc2)cc1[N+](=O)[O-]	-13%	13µM*	3	7	-1%	-29%
SMILES	ALDH1A1 block	HPGD block	GLA inh pH 4.5	PNC inhibitor	GLA spleen mod	12-hLO inh
Cc1cccc(C)c1Nc1nnc(SCc2nc3ccccc3c(=O)[nH]2)s1	-4%	-10%	-2	-118*	5%	-5%
O=C(NC(c1ccccc1)c1ccccc1)c1cccc(S(=O)(=O)NCc2ccccc2)c1	4.5µM*	-14%	2	22	-9%	-1%
Cc1cc(C)nc(N(C#N)Cc2ccccc2C)n1	7%	.	3	.	3%	.
CCOC(=O)N1CCN(C(=O)COc2cccc3c2CCN(Cc2ccccc2C)C3=O)CC1	25µM*	1%	-1	?	2%	2%
CCOc1ccccc1-n1c(=S)sc2c(=O)n(-c3ccc(C)cc3)c(=S)[nH]c21	7.9µM*	.	-6	.	-17%	.
COc1ccccc1C(=O)NCC(=O)OCC(=O)c1ccc2c(c1)-c1ccccc1C2	-6%	-13%	7	?	4%	3%
CNC(=O)c1sc(=S)n(-c2ccc(OC)cc2)c1N	-3%	.	-17	.	4%	.
O=C(CCCOc1ccccc1)Nc1nc2ccccc2[nH]1	8%	.	0	.	0%	.
Cn1nccc1NC(=O)CC1(CC(=O)O)CCCCC1	.	.	-19	.	2%	.
CCN(CC)c1ccc(C(=S)NCc2ccccc2)cc1	10µM*	.	-3	.	2%	.
COc1ccc2sc(/C=C/c3ccccc3O)[n+](C)c2c1	-13%	.	-2	.	3%	.
CC(C)C12CC[C@@]3(CC[C@H]4[C@@](C)(CCC[C@]4(C)C(=O)O)[C@@H]3C1)[C@@H](CN)C2	?	-4%	.	.	.	0%[11.4 µM]
O=C(COC(=O)/C=C/c1cccc(F)c1)Nc1ccccc1-c1ccccc1	12%	-25%	3	17	8%	13%
Cc1sc2nc(C3CC3)nc(SCC(=O)N3c4ccccc4CC3C)c2c1C (centres undefined)	?	-14%	-2	-108*	7%	-4%
O=C(O)COc1cccc(-c2ocnc2-c2nc(-c3ccccc3)c(-c3ccccc3)o2)c1	?	?	11	.	-15%	-1%
O[C@@H](c1cc([C@@]23C[C@H]4CC[C@@H]2C[C@H](C4)C3)nc2c(Cl)cc(Cl)cc12)C1CCCCN1 (some centres undefined)	2%[13.5 µM]	-5%	.	.	.	.
N#C/C(=C\c1ccco1)Sc1nc2ccccc2s1	13µM*	10µM*	-9	-4	5%	-7%
Cc1ccc(S(=O)(=O)N/N=C\c2cc3c(cc2Br)OCO3)cc1	-9%	-4%	-6	35	6%	-9%
CC(NC(=O)c1ccc(C(C)(C)C)cc1)C(=O)O (centres undefined)	14%	-8%	7	-3	1%	7%
Cc1ccc(NC2SC(=O)N(Cc3cccc(C(=O)O)c3)C2=O)cc1 (centres undefined)	25µM*	-5%	-10	7	0%	-6%
